Only some compounds are listed: those with a hit (about 1.3% of all), similar ones and a draw of the others.
SRC2 inh – inhibits human steroid receptor coactivator 2; HEK293 GAL4-SRC2 luciferase reporter, luminescence; inhibition, % at 9 µM; 370,000 tested, 0.17% active;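 active = inhibition above the mean inhibition of all tested compounds plus 3 SD, set per campaign, cut at about 52% in these data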
NCOA1 inh – inhibitors of human steroid receptor coactivator 1 (SRC1); inhibition, % at 3.6 µM; Q15788; 360,000 tested, 0.12% active; HEK293 GAL4-SRC1 luciferase reporter, luminescence;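 active = inhibition above the campaign mean plus 3 SD, with each screening campaign given its own cutoff, cut at about 60% in these data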
LRH-1 inv ag – suppresses constitutive activity of human LRH-1; HEK293T StAR-luciferase reporter, LRH-1 transfected, 24 h; inhibition, % at 3.6 µM; 360,000 tested, 0.13% active; AID 602396;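 active = inhibition above the mean inhibition of all tested compounds plus 3 SD, cut at about 73% in these data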
COUP-TFII inh – NR2F2 (human) inhibition, primary screen. P24468. HEK293T NGFI-A luciferase reporter, luminescence. inhibition, % at 8.6 µM. 370,000 tested, 0.7% active;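 active = inhibition above a per-plate cutoff, mean inhibition of test wells between control levels plus 3 SD, cut at about 38% in these data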;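 note: cells cotransfected with COUP-TFII expression vector driving the NGFI-A reporter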
NCOA3 inh – inhibitors of human steroid receptor coactivator 3 (SRC3); Q9Y6Q9; HEK293 GAL4-SRC3 luciferase reporter, luminescence; inhibition, % at 3.6 µM; 360,000 tested, 0.17% active; AID 588352;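 active = inhibition above a per-campaign cutoff, the mean of all compounds plus 3 SD, cut at about 60% in these data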;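 note: higher means less SRC3-driven luciferase light from the GAL4 reporter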
Target sequence (Q9Y6Q9 whole entry, looked up, the tested form may be a part): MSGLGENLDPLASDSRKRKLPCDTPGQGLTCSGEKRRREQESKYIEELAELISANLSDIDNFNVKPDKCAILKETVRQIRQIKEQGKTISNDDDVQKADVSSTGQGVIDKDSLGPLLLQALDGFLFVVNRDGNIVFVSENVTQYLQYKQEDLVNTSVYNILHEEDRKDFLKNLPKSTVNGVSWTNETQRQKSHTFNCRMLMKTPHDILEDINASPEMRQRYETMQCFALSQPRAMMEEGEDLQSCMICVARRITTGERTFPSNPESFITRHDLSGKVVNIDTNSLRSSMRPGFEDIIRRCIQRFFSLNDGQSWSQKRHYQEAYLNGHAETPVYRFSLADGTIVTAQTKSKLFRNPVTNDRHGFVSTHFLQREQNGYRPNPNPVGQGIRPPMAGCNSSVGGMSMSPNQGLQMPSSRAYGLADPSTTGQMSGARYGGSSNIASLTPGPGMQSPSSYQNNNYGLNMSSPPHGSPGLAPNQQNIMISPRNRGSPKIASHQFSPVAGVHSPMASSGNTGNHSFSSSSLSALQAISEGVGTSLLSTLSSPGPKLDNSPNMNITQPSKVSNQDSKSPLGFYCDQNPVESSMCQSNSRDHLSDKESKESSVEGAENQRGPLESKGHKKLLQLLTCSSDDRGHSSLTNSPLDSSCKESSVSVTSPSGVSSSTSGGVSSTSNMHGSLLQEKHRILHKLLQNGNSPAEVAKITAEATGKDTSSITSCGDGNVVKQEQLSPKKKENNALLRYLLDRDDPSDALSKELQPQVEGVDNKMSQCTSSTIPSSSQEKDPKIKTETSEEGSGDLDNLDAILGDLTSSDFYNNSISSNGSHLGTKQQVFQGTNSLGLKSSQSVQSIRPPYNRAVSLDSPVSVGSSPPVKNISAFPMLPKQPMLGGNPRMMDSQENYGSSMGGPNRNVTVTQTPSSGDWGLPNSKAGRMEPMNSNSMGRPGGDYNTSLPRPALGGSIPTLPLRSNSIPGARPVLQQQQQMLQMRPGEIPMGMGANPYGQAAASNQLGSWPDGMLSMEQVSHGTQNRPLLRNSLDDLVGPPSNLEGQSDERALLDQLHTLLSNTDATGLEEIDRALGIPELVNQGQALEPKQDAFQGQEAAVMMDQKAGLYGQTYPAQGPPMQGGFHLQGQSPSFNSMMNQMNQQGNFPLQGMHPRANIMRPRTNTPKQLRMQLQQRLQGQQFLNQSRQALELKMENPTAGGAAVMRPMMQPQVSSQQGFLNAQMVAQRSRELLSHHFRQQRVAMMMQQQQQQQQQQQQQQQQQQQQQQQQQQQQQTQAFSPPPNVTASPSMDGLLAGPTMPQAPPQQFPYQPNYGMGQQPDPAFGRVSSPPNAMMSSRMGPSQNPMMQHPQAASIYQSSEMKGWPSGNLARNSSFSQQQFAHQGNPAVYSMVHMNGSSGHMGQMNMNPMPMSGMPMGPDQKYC
Gli-Sufu block – antagonists of Gli-Sufu signaling; AID 588413; inhibition, % at 5 µM; 340,000 tested, 0.74% active; Sufu-KO-LIGHT fibroblasts, Gli luciferase reporter luminescence;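 active = inhibition above about 55%, limit read from the data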
Gli-Sufu confirm – confirmation of Gli-SUFU pathway antagonists; 2,500 tested, 40% active; Sufu-KO-LIGHT cells, Gli luciferase reporter, luminescence; shares compounds with Gli-Sufu block; inhibition, % at 5 µM;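 active = mean inhibition at 5 µM reaching about 45%, limit read from the data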
Gli cytotox – cytotoxicity counter-screen for Gli-SUFU antagonists. shares compounds with Gli-Sufu block. Sufu-KO-LIGHT cells cytotoxicity, ATP luminescence. cytotoxicity, % at 5 µM. 2,500 tested, 32% active;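 active = mean cytotoxicity at 5 µM above about 25%, limit read from the data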;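 note: cells exposed to compound overnight for roughly 16 to 18 hours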
Wnt3a cs – counter-screen for Gli-SUFU antagonists: Wnt3a reporter inhibition; shares compounds with Gli-Sufu block; Wnt-LIGHT cells, Wnt3a-driven luciferase reporter, luminescence; inhibition, % at 6.25 µM; 2,500 tested, 20% active; AID 651995;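 active = mean inhibition above about 25%, limit read from the data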
VP16 Luc counter – VP16 inhibition counter-screen for COUP-TFII; inhibition, % at 8.5 µM; 2,500 tested, 25% active; AID 687007; shares compounds with COUP-TFII inh; HEK293 Gal4-VP16 luciferase reporter, luminescence; in the data active = inhibition above about 13%
COUP-TFII conf – confirmation of human COUP-TFII (NR2F2) inhibitors; shares compounds with COUP-TFII inh; 2,500 tested, 45% active; inhibition, % at 8.5 µM; HEK293 NGFI-A luciferase reporter, luminescence;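 active = mean inhibition over three repeats above a set limit taken from the earlier primary screen, cut at about 38% in these data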
Each line names hits and unclear results; the compound was inactive in the other large screens (follow-up assays come after a bar, where shown).

O=C(NC1CCCCN(Cc2cccc(C(F)(F)F)c2)C1=O)c1cccc([N+](=O)[O-])c1 (stereo unspecified)	none (no result: NCOA1 inh, LRH-1 inv ag, NCOA3 inh, Gli-Sufu block)
COC(=O)c1ccc2c(=O)n(Cc3ccc(C(=O)NCCCN4CCOCC4)cc3)c(=S)[nH]c2c1	none
CCN(CC)S(=O)(=O)c1cc(NC(=O)c2ccc3c(c2)NC(=O)C(C)S3)ccc1C (stereo unspecified)	COUP-TFII inh 60.6 | VP16 Luc counter inactive | COUP-TFII conf 47.2
COC(=O)[C@H](Cc1ccccc1)NC(=O)[C@H]1O[C@@H](n2cnc3c(=O)[nH]c(N)nc32)[C@H](O)[C@@H]1O	none (no result: NCOA1 inh, LRH-1 inv ag, NCOA3 inh, Gli-Sufu block)
O=C(CCc1nnc(-c2ccc(-c3ccccc3)cc2)o1)NCCc1ccccn1	SRC2 inh 59, COUP-TFII inh 43 | VP16 Luc counter inactive | COUP-TFII conf inactive
O=C(CN1C(=O)c2ccccc2S1(=O)=O)c1ccc(F)cc1	COUP-TFII inh 39.6, Gli-Sufu block 76.0 | Gli-Sufu confirm 82.9 | Gli cytotox inactive | Wnt3a cs 90.5 | VP16 Luc counter inactive | COUP-TFII conf inactive
Cn1c2ccccc2c(=O)c2ccc(C#CC3(N)CCCCC3)cc21	none
O=C(CCc1nc(-c2ccccc2F)no1)NCCc1cccc(F)c1	none (no result: NCOA1 inh, LRH-1 inv ag, NCOA3 inh, Gli-Sufu block)
CC(C)c1ccc(NC(=O)O[C@@H]2CC[C@@]34CCCN3C(=O)CCC[C@H]4C2)cc1	none (no result: SRC2 inh, NCOA1 inh, LRH-1 inv ag, NCOA3 inh, Gli-Sufu block)
c1ccn(-c2ccc(-c3noc(CCc4ccncc4)n3)cc2)c1	COUP-TFII inh 51 (no result: NCOA1 inh, LRH-1 inv ag, NCOA3 inh, Gli-Sufu block) | VP16 Luc counter inactive | COUP-TFII conf inactive
CC(C)(C)n1nc(C2CC2)cc1NC(=O)Nc1ccccc1	none (no result: NCOA1 inh, LRH-1 inv ag, NCOA3 inh, Gli-Sufu block)
O=C(c1ccccc1)N1CCC(c2nc(-c3ccc(S(=O)(=O)NCC4CCCO4)cc3)no2)CC1 (stereo unspecified)	none
Cc1oc(-c2cc(F)ccc2F)nc1CN1CCN(c2ncnc3ccccc23)CC1	COUP-TFII inh 43 | VP16 Luc counter inactive | COUP-TFII conf inactive
COc1ccc(C(=O)Nc2ccc(C)cn2)c(OC)c1	SRC2 inh 56.4, COUP-TFII inh 54.9 | VP16 Luc counter 13.8 | COUP-TFII conf inactive
Cc1cc2cc(CN(Cc3ccco3)S(=O)(=O)c3c(C)ccc4nsnc34)c(=O)[nH]c2cc1C	none
O=c1cccc2c1c1cc[nH]c3ccc(=O)n2c31	COUP-TFII inh 45.5 | VP16 Luc counter inactive | COUP-TFII conf inactive
Cc1sc2ncnc(NCC(O)c3ccccc3)c2c1C (stereo unspecified)	COUP-TFII inh 43 | VP16 Luc counter inactive | COUP-TFII conf inactive
CCC[N+]1(CC#CCC(c2ccccc2)c2ccccc2)CCCCC1	COUP-TFII inh 52.4, Gli-Sufu block 84.2 | Gli-Sufu confirm 87.7 | Gli cytotox 49.0 | Wnt3a cs 36.0 | VP16 Luc counter inactive | COUP-TFII conf inactive
Cc1ccc(OCCCC(=O)Nc2ccc(Cl)c(S(=O)(=O)N3CCOCC3)c2)cc1	COUP-TFII inh 56.9 | VP16 Luc counter inactive | COUP-TFII conf inactive
CCOC(=O)C1(Cc2ccccc2)CCN(Cc2ccccc2[N+](=O)[O-])CC1	none (no result: NCOA1 inh, LRH-1 inv ag, NCOA3 inh, Gli-Sufu block)

Assay outcomes as filed in PubChem.
